Reference: ChEMBL document CHEMBL3988442, “University of Dundee, Small-Polar-MMV Screening Library” (2021)
Screen size: about 53,000 compounds; about 900 (1.7%) showed an effect of 50% or more. The full list was thinned out, with strong results kept by preference.

system: Mycobacterium tuberculosis; experiment: Cornell - Phenotypic assay to identify agents that inhibit growth of Mycobacterium tuberculosis; type: functional; set-up: scale not given: direction of the effect not stated beside the values; conditions: 10 mM as filed; unlikely as a test dose

SMILES	Percent Effect [%]
CNc1oc(COc2ccc3c(c2)OCO3)nc1C#N	-5.351
CC(C)C(=O)N1CCN(C(=O)c2cc(C(C)C)no2)[C@H]2CS(=O)(=O)C[C@H]21	24.89
Cc1noc(C)c1CC(=O)N[C@@H]1CC[C@@H](Oc2ccccc2)[C@@H]1O	21.6
NC(=O)CN1CCCCC1c1nc(N)ncc1-c1cccc(F)c1 (configuration not stated)	-18.13
CCn1nc(C)c2nc(C)nc(NC3CCCC3)c21	42.26
CC(C)Nc1nc(N2CCCC2)nc2c1CN(c1ncc(F)cn1)CC2	82.11
CN1CCCC(c2ccc(N3CCOCC3)cn2)C1.Cl (configuration not stated)	35.11
CCc1ccc(N2CCC(NS(=O)(=O)N(CC)CC)CC2)cc1	14.08
CSCCCNC(=O)C(c1ccccc1C)N(C)C (configuration not stated)	37.97
COC(=O)c1ccc(N2CCC(C(O)c3ccccc3)CC2)nn1 (configuration not stated)	106
Cc1ccc(C(=O)N2CC[C@@]3(C[C@@H](NS(C)(=O)=O)CCO3)C2)s1	6.984
CCNC(=O)c1ccoc1CN1c2ccccc2CC1C (configuration not stated)	70.88
O=C(CC(SC1CCCCC1)C(=O)O)c1ccc(Br)cc1 (configuration not stated)	52.8
CCc1ccc(C(COC)NC(=O)c2ccc(C(N)=O)cc2)o1 (configuration not stated)	17.07
COc1cccc(C(C)N2CCN(S(C)(=O)=O)CC2)c1 (configuration not stated)	-32.99
CNc1nc2c(s1)C(c1cccc(Cl)c1Cl)CC(=O)N2 (configuration not stated)	35.33
Cc1cc(NC(=O)C2CCN(c3ncccc3C#N)CC2)no1	-28.06
COc1ccc(N(C(=O)c2cnc(C)cn2)C(C)C)cc1F	-10.07
CCc1noc(C(C)N2CCN(c3ccc(C#N)cn3)CC2)n1 (configuration not stated)	-10.8
Cc1ccccc1CNC(=O)CNc1ccc(OC2CCOC2)cc1 (configuration not stated)	74.57
CC(=O)N(Cc1noc(C2CC2)n1)C1CCN(CC2CCOCC2)C1 (configuration not stated)	-29.12
Cc1ccsc1CN(Cc1ccccn1)CC(C)C	-11.16
Cc1noc([C@H]2C[C@H]3OCC[C@H]3N(C3CCC3)C2)n1.O=C(O)C(F)(F)F	-34.16
Cc1nc(NC2CCN(S(=O)(=O)c3ccccc3)CC2)[nH]c(=O)c1C	-2.855
Cc1nn(C)c(N2CCOCC2)c1CNC1CCCCNC1=O (configuration not stated)	-11.46
Cc1ccc(-c2cc(N)c(=O)n(C(C)C(=O)NC(C)C)n2)o1 (configuration not stated)	26.87

SMILES	Percent Effect [%]
CN(C)c1nc2n(c(=O)n1)CCN2C(=O)Nc1cccc(Cl)c1	-1.647
CC(Cc1ccco1)NS(=O)(=O)N1CCCCC1 (configuration not stated)	35.85
Cc1nc(CN(C)C2CCCN(c3ccccc3)C2)no1 (configuration not stated)	-1.27
CCCOc1ccc(Cl)cc1CNc1ncnc2oc(C)nc12	65.32
Cn1nc(COc2cccnc2)c2c1CCN(CC1CC1)C2.O=C(O)C(F)(F)F.O=C(O)C(F)(F)F	-1.302
Cc1cccc(CS(=O)(=O)c2nnc([C@@H](N)Cc3ccccc3)o2)c1.Cl	-11.8
Cc1noc(-c2cnc(NC(C)C)nc2-c2ccco2)c1C	32.42
CN(CCCOc1ccccc1)Cc1nc2c(cnn2C)c(=O)[nH]1	27.35
Cc1ncc(S(=O)(=O)Nc2ccnn2C(C)C)[nH]1	85.6
Cc1nnc(NC(=O)c2cc(S(=O)(=O)N3CCSCC3)c[nH]2)s1	-1.205
CCOCC(=O)N1CCCn2c(nnc2Cn2cccc2)C1	-5.462
CCc1nc(CNC2CCN(c3ccc(OC)cc3)CC2)cs1	27.61
COc1ccc(-c2nc(CN3CC(n4nc(C)cc4C)C3)no2)cc1	46.41
CCN(CC1CCCO1)C(=O)Nc1cccc(N2CCOCC2)c1 (configuration not stated)	5.45
CCC1CN(CCCO)c2ccccc2O1 (configuration not stated)	66.97
CC(C)N1CCC2(CCN(C(=O)c3cccnc3)CC2)C1.O=C(O)C(F)(F)F.O=C(O)C(F)(F)F	-3.69
O=C(Nc1ccccc1OC1CCOC1)c1ccon1 (configuration not stated)	-36.9
Cc1nc2sccn2c1CN(CCCN(C)C)Cc1ccco1.O=C(O)CC(O)(CC(=O)O)C(=O)O	33.13
CC(C)O[C@@H]1CC[C@H]2[C@H]1OCCN2C(=O)c1nn(C)c2ccccc12	4.286
CCC(CO)NCc1ccc(-c2ccccc2)o1.Cl (configuration not stated)	5.639
COc1cc(CN2CCCC2)ccc1OC12CCCN(CC1)C2 (configuration not stated)	6.74
Cc1ccc(CN2Cc3c(C(=O)N4CCN(C)CC4)nn(C)c3C2)s1.O=C(O)C(F)(F)F.O=C(O)C(F)(F)F.O=C(O)C(F)(F)F	-2.835
Cc1cc(C)nc(N2CCc3ccc(OC(F)F)cc3C2)n1	108.4
CC1CN(c2ccc(CNC(=O)NCCO)cn2)CCO1 (configuration not stated)	2.175
Cc1cccc(NC(=O)c2csc(NCC(C)C)n2)n1	22.32
Cc1nc(CCN2CCC(Oc3ccccc3F)CC2)c(C)s1	4.042

SMILES	Percent Effect [%]
CCN(CC)C(=O)CSc1nnc(CCNC(=O)OC(C)(C)C)o1	-12.06
CC(C)(O)C1CCCN(C(=O)Nc2nc(-c3ccccc3)ns2)C1 (configuration not stated)	24.52
CCOC(=O)NCCC(O)c1ccoc1 (configuration not stated)	23.86
Cc1nc(C2CCCN2CC(=O)Nc2cc(C(C)(C)C)nn2C)no1 (configuration not stated)	-17.86
CCN1CCn2c(C)cnc2C12CCN(C(=O)c1cscn1)CC2.O=C(O)C(F)(F)F.O=C(O)C(F)(F)F	-12.15
COc1cc(C(=O)Nc2nc(C)no2)ccc1C	102.2
COCc1ccc(CNc2cnn(C(C)(C)C)c(=O)c2Cl)cc1	55.73
CCCC(=O)N(CCCN1CCOCC1)c1nc2c(C)ccc(Cl)c2s1.Cl	110.2
CC(=O)N1CCC(c2ncc(C(=O)Nc3ccccc3)c(C)n2)CC1	16.5
Cc1cccc(OC2CCN(c3ccc(C#N)cn3)CC2)n1	4.434
CCOC(=O)c1c(NC(=O)C2CCN(C(C)=O)CC2)sc(C)c1CC	0.6351
CC(C)Cn1nc(-c2ccc(C(=O)O)cc2)cc1-c1ccc(F)cc1	92.09
CC(=O)Nc1nc(C(=O)NC(C)c2ccncc2)cs1 (configuration not stated)	-46.84
Cn1ccc2ccc(C(=O)NC3CCOC(C)(C)C3)cc21 (configuration not stated)	33.83
Cc1cccc(CN2C(=O)C[C@H]3[C@@H]2CCN3Cc2ccc(F)cc2)n1.O=C(O)C(F)(F)F.O=C(O)C(F)(F)F	15.09
CCC[C@H]1CN(c2nc(CO)cs2)C[C@@H]1NC(=O)C1(COC)CC1	20.53
Cn1nnc(NCc2ccc(-c3ccc(Br)cc3)o2)n1	60.92
CC(C)CC(=O)Nc1ccccc1Oc1ccsc1C(=O)O	8.037
CC(C)c1nn(C)c(N(C)C)c1CNC1CCC(O)CC1 (configuration not stated)	21.48
COc1ccc(-c2cc(C3CCCCCN3S(=O)(=O)N(C)C)on2)cc1 (configuration not stated)	15.93
c1cc2n(n1)CC(CNCc1ccc(OC3CCCCC3)nc1)CN2 (configuration not stated)	102.7
O=C(c1nnn(-c2ccc(C(F)(F)F)cc2)n1)N1CCC(O)CC1	42.24
CNC(=O)c1ccc(C2CN(C(=O)c3scnc3C)CCO2)nc1 (configuration not stated)	-17.28
CCOC(=O)COc1cccc(NC(=O)C2COCCO2)c1 (configuration not stated)	12.18
CCC(C)(C)NC(=O)c1nnn(-c2cccc3c2CCN(C)C3)c1C	-0.0817
O=C(NCC(O)c1ccccc1)Nc1cccs1 (configuration not stated)	59.31

SMILES	Percent Effect [%]
COC(=O)CCNC(=O)c1ccoc1CN1c2ccccc2CC1C (configuration not stated)	59.33
CC(NC(=O)Nc1nccs1)C(=O)NC1CCCC1 (configuration not stated)	13.09
CCS(=O)(=O)CCN1CCC(N(C)Cc2noc(C(C)C)n2)C1 (configuration not stated)	13.23
CCCC(=O)N(CCCN1CCOCC1)c1nc2c(F)cccc2s1.Cl	7.328
O=C(c1cc(C2CC2)on1)N1C[C@H]2CC[C@](O)(c3ccccc3F)[C@H]2C1	7.092
CNC(=O)NCC1CCC2(CCN(C(=O)c3ccccc3)CC2)CO1 (configuration not stated)	2.943
CNc1ccc(C2CN(c3cc(C)nc(N)n3)CCO2)nc1 (configuration not stated)	24.16
Cl.O=C(NC1CCCC1)c1ccnc(C2CCNCC2)c1	56.56
CCN(CC1CCCN(CCc2cccc(OC)c2)C1)C(=O)CCSC (configuration not stated)	-29.92
Cn1cc(CN2CCC(c3cc(COc4ccc(Cl)cc4)[nH]n3)C2)cn1 (configuration not stated)	8.733
Nc1nnc(SCC(=O)c2cc3c(cc2Cl)NC(=O)C3)s1	9.185
O=C(CCn1c(C(F)F)cc2cccnc21)NC1CCCC1	-12.05
COCCNS(=O)(=O)c1ccc(CNc2ncccc2C#N)cc1	9.617
CN1CCN(Cn2nc(-c3cccs3)ccc2=O)CC1	17.93
COC(=O)[C@H](C)NC(=O)c1cc(-c2cccc(Cl)c2)no1	105.7
Cn1ccc(NC(=O)CN2CCC(Oc3cnccn3)CC2)n1	-4.083
c1ccc(-n2ncc(CN3CCCC(Cn4cncn4)C3)n2)cc1 (configuration not stated)	2.145
CCC1CNCc2cc3c(OC)ccc(OC)c3nc2O1 (configuration not stated)	6.248
CCC(O)CNc1ccc(-c2nc(CC(C)C)no2)cn1 (configuration not stated)	50.96
CCC(CN1CCCCC1)NC(=O)C1(c2cccc(F)c2)CC1.O=C(O)CC(O)(CC(=O)O)C(=O)O (configuration not stated)	45.73
O=C(NCc1ccco1)[C@H]1COC[C@H]2CN(Cc3ccoc3)C[C@H]21.O=C(O)C(F)(F)F	-10.46
Cn1cc(-c2ccc(C3CCCCN3Cc3cccnc3)cn2)cn1 (configuration not stated)	36.92
Cc1cc(F)ccc1N1CCCC(Nc2nccn3cnnc23)C1=O (configuration not stated)	-2.577
CCn1ccnc1CN1CCN(C(C)C(=O)N2CCCC2)CC1 (configuration not stated)	-13
